Only some compounds are listed: those with a hit (about 2.8% of all), similar ones and a draw of the others.
CDK5 p35 inh: inhibitors of human CDK5/p35 kinase; inhibition, % at 10 µM; actives 0.01% (n = 330,000); Recombinant CDK5/p35, ADP-Glo luminescence, 60 min; Q00535+Q15078;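 active means highest replicate inhibition of at least 50% and at least 75% of replicates reaching 50%; inconclusive means only one of the two criteria met; inactive means both criteria failed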;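 further: plate controls were DMSO neutral control for no effect and GW8510 at 10 µM for full effect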
FGF22 binding: shifts melting point of recombinant human FGF22. Q9HCT0. recombinant FGF22 thermal shift, SYPRO orange fluorescence; percent of sucrose octasulfate shift, DMSO zero. activity (Tm shift, normalised), % at 9.99 µM. actives 1.5% (n = 340,000). AID 651658;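 active means mean Tm shift, scaled 0 neutral to 100 positive control, at about 1.3% or above, every replicate too, limit read from the data; inconclusive means no clear call, values can overlap the other calls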
Target sequence (Q9HCT0 whole entry, looked up): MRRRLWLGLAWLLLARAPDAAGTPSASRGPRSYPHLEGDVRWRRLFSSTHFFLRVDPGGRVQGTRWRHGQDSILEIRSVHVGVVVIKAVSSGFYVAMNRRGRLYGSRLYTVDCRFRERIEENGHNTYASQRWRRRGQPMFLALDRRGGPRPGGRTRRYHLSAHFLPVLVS
PvdQ inh: P. aeruginosa PvdQ acylase inhibition | purified PvdQ acylase, fluorescence plate reader | inhibition, % at 10 µM | actives 0.063% (n = 340,000) | AID 488965; in the data active means inhibition above about 30%, passing the limit was not always enough; inconclusive means no clear call, values can overlap the other calls;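 further: 0% = vehicle neutral wells and 100% = reference inhibitor wells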
dFosB activator: mouse delta FosB homodimer activation. P13346. purified delta FosB, TAMRA-CDK5 oligo fluorescence polarization; percent of positive-control signal above neutral wells. activation, % at 25 µM. actives 0.99% (n = 340,000);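 active means mean activation above about 17%, with every replicate also reaching it, limit read from the data, passing the limit was not always enough; inconclusive means only one of the two conditions met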
Target sequence (P13346 whole entry, looked up): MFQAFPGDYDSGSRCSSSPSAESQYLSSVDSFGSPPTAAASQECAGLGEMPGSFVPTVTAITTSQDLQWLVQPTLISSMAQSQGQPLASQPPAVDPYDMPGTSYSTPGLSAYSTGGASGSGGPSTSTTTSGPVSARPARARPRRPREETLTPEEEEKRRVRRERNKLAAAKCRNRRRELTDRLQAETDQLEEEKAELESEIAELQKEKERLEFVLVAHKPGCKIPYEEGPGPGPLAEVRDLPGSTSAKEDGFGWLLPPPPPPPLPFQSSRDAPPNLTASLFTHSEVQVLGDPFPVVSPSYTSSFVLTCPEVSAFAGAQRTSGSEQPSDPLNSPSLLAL
PglD inh: PglD (C. jejuni) enzyme inhibition | purified PglD enzyme, DTNB colorimetric CoA detection | inhibition, % at 12.5 µM | actives 0.098% (n = 360,000); in the data active means inhibition above about 16%, passing the limit was not always enough; inconclusive means no clear call, values can overlap the other calls
SIRT5 block: inhibitors of human sirtuin-5 desuccinylase; Q9NXA8; actives 1.1% (n = 330,000); inhibition, % at 15 µM; Purified SirT5, succinyl-peptide AMC, trypsin-coupled fluorescence; in the data active means inhibition above about 15%; inconclusive means no clear call, values can overlap the other calls
Numbers without * were called inactive; ? = inconclusive; . = not tested or not shown.

SMILES | CDK5 p35 inh | FGF22 binding | PvdQ inh | dFosB activator | PglD inh | SIRT5 block
O=C(NC[C@@H]1[C@@H](c2ccccc2)[C@@H](CO)N1C(=O)Cc1cccnc1)C1CC1 | . | -0.7 | . | . | -38.1 | 17.0*
CCC(=O)N/C(N)=N/c1nc(C)c2cc(C)c(C)cc2n1 | . | -0.3 | . | . | -6.7 | 17.6*
COc1ccc(NC(=O)N[C@@H](CCSC)C(=O)O)cc1Cl | -1.4 | . | -8.8 | -4.1 | 1.4 | .
CCOC(=O)C1(CC2CC2)CCN(C(=O)c2cc(C)nc3ccc(CC)cc23)CC1 | 1.5 | 43.5* | 3.6 | -8.7 | . | 0.1
CCCN1[C@@H]2Cn3c(cccc3=O)[C@H]1[C@@H](C(=O)N[C@H](C)c1ccccc1)[C@@H]2CO | . | . | . | . | . | 0.6
COc1ccc2c3c([nH]c2c1)[C@H](CO)N(S(C)(=O)=O)CC31CN(CC2CC2)C1 | . | -0.1 | . | . | . | -0.3
CC(C)CNC(=O)CN1C(=O)NC(Cc2c[nH]c3ccccc23)C1=O (configuration not stated) | -2.5 | 43.1* | -9.0 | -3.4 | . | -5.2
COc1ccc(C(=O)COC(=O)C2CCC(=O)N2)cc1 (configuration not stated) | 6.5 | 0.4 | 6.8 | -2.5 | . | 16.7*
CS(=O)(=O)c1ccc2nc(NC(=O)C3=NN(c4ccccc4)C(=O)CC3)sc2c1 | 0.0 | 0.0 | 1.0 | -10.0 | 5.7 | 3.4
CC(C)n1cnc2c(Nc3ccc(C(=O)O)cc3)nc(Cl)nc21 | 34.3 | 0.0 | -12.0 | 0.4 | 1.5 | .
CN(C)CCCNC(=O)C[C@@H]1CC[C@H]2[C@H](COc3ccc(NS(C)(=O)=O)cc3C(=O)N2C)O1 | . | 0.0 | . | . | -1.5 | -0.2
O=C(C[C@@H]1CC[C@@H](NC(=O)Nc2cccc(F)c2)[C@H](CO)O1)NCC1CC1 | . | 0.0 | . | . | 0.8 | 21.8*
CCNC(=O)C[C@H]1CC[C@H]2[C@@H](COC[C@@H](O)CN2C(=O)Nc2ccc(C(F)(F)F)cc2)O1 | . | -0.3 | . | . | -1.6 | 64.3*
O=C1NC(=S)S/C1=C/c1ccc(N2CCOCC2)o1 | 5.6 | . | -0.8 | 49.1* | -2.1 | .
O=C(C[C@@H]1CC[C@@H](NC(=O)Cc2ccccn2)[C@@H](CO)O1)NCCc1ccncc1 | . | 0.0 | . | . | 2.1 | -0.5
CCC(/C=C1\Sc2ccc(OC)cc2N1CC)=C\c1sc2ccc(OC)cc2[n+]1CCCS(=O)(=O)[O-] | 4.5 | 0.1 | -6.9 | 134.0* | -5.4 | -1.8
CCCNC(=O)Nc1ccc2c(c1)C(=O)N(C)C[C@H](OC)[C@H](C)CN(C(=O)CC)[C@H](C)CO2 | . | . | . | . | 1.0 | .
Cc1noc(C)c1NC(=O)Nc1ccc2c(c1)CC(=O)N([C@@H](C)CO)C[C@@H](C)[C@@H](CN(C)Cc1ccc(Oc3ccccc3)cc1)O2 | . | -0.1 | . | . | 3.9 | .
Cc1ccc(-c2nc(Nc3cccc(O)c3)c3ccccc3n2)cc1 | 0.6 | 0.0 | -15.3 | 22.0* | 0.2 | 0.3
C[C@@H]1CCCCO[C@H](CN(C)C(=O)Nc2ccccc2)[C@@H](C)CN([C@@H](C)CO)C(=O)c2cc(NC(=O)C3CCCCC3)ccc2O1 | . | -0.4 | . | . | 0.1 | 1.9
COC(=O)C[C@H]1CC[C@H]2[C@@H](COc3ccc(NC(=O)c4ccccc4)cc3C(=O)N2C)O1 | . | . | . | . | . | -3.0
CCOc1ccc(C2C([N+](=O)[O-])=C(C)N(C)C(=O)N2C)cc1OC (configuration not stated) | 0.4 | 43.0* | 4.6 | 3.6 | . | .
COC(=O)c1ccc(C(=O)Nc2ccc3nc(-c4ccncc4)[nH]c3c2)cc1 | 0.5 | -0.4 | -5.1 | 43.9* | -1.4 | -1.9
CCS(=O)(=O)Nc1ccc2c(c1)C(=O)N(C)[C@@H]1CC[C@H](CC(=O)Nc3ccccc3)O[C@H]1CO2 | . | 0.1 | . | . | 2.8 | 1.0
Cc1noc(C)c1NC(=O)Nc1cccc2c1O[C@@H](CN(C)Cc1ccc(C(=O)Nc3ccccc3N)cc1)[C@@H](C)CN([C@H](C)CO)C2=O | . | -0.2 | . | . | . | .
SMILES | CDK5 p35 inh | FGF22 binding | PvdQ inh | dFosB activator | PglD inh | SIRT5 block
CC(=O)Nc1nc2nc(-c3ccccc3)cc(-c3ccccc3)n2n1 | 1.3 | . | 9.9 | -8.0 | -1.5 | .
Cc1ccc(S(=O)(=O)N[C@H]2CC[C@H](CCn3cc(C4CCCCC4)nn3)O[C@@H]2CO)cc1 | . | -0.1 | . | . | -2.5 | -1.3
C[C@H](CO)N1C[C@H](C)[C@H](CN(C)S(=O)(=O)c2cccc(F)c2)Oc2ncc(C#CC3CCCCC3)cc2C1=O | . | -0.6 | . | . | -0.3 | 20.8*
CCOC(=O)C1CCN(S(=O)(=O)c2ccc(C(C)(C)C)cc2)CC1 | 0.9 | 43.2* | -5.0 | -2.6 | . | 10.2
Cc1cccn2c(=O)c3cc(C(=O)NC4CCCCC4)c(=N)n(Cc4ccccc4)c3nc12 | 1.6 | 0.0 | -7.1 | 43.1* | -5.2 | -0.4
CC(=O)N1CC[C@@H]2[C@@H](CO)Nc3ccc(C#Cc4ccccc4F)cc3[C@@H]21 | . | 0.2 | . | . | 4.2 | 4.7
Cc1oc2cc(O)ccc2c(=O)c1Oc1ccc2ccccc2c1 | -0.5 | . | -7.8 | -1.9 | -4.3 | .
Cc1noc(C)c1NC(=O)N(C)C[C@@H]1Oc2ccc(NC(=O)Cn3cnnn3)cc2C(=O)N([C@@H](C)CO)C[C@H]1C | . | -0.4 | . | . | -1.0 | -11.3
O=C(c1cccs1)c1coc2ccc(O)c(CN3CCOCC3)c12 | 1.6 | . | 10.4 | -7.2 | 0.2 | 29.1*
O=C(Cn1[nH]c(=O)c2ccccc2c1=O)OCC(=O)c1ccc(F)cc1 | -4.4 | -0.1 | -6.1 | -7.1 | . | 15.7*
C[C@H]1CN([C@@H](C)CO)C(=O)c2cc(C#CC3CCCCC3)cnc2O[C@@H]1CN(C)S(=O)(=O)c1cccc(F)c1 | . | 0.0 | . | . | 3.6 | 26.8*
Cc1ccc(-c2cnc3c(c2)C(=O)N([C@@H](C)CO)C[C@H](C)[C@H](CN(C)C)O3)cc1 | . | 0.1 | . | . | -0.4 | 16.0*
O=C(COC(=O)c1cccnc1)Nc1ccc2c(c1)OCO2 | -0.6 | 43.3* | -11.5 | 2.2 | . | 1.5
COc1ccc2nc(Cl)c(C3CC(c4ccco4)=NN3C(=O)CCC(=O)O)cc2c1 (configuration not stated) | 1.2 | . | -11.5 | -7.1 | . | .
CN(C)C(=O)[C@H]1[C@H](CO)[C@H]2Cn3c(ccc(-c4ccc(F)cc4)c3=O)[C@@H]1N2CCc1ccccc1 | . | -0.1 | . | . | -2.2 | 21.8*
COC(=O)C1CC(O)CN1C(=O)Nc1cccc(C(F)(F)F)c1 (configuration not stated) | -0.9 | 43.3* | 16.4 | -0.3 | -1.7 | -3.0
CN1CCN(C(=O)C[C@@H]2C[C@H]3c4cc(NC(=O)C5CCC5)ccc4O[C@H]3[C@H](CO)O2)CC1 | . | 0.1 | . | . | 1.1 | -2.9
COc1ccc(S(=O)(=O)N2CCOC23CCN(S(C)(=O)=O)CC3)cc1 | 1.6 | -0.4 | -7.9 | -2.9 | -1.2 | 1.2
O=C(CC1CC1)N1CC(=O)N2[C@H](CO)[C@H](c3ccc(C#Cc4cccc(F)c4)cc3)[C@H]2C1 | . | . | . | . | . | -4.5
COc1cccc(CNS(=O)(=O)c2cc(Br)ccc2Br)c1 | . | 1.3 | . | . | -4.4 | -5.3
N#C[C@H]1[C@@H](c2ccccc2-c2ccccc2)[C@@H](CO)N1C(=O)Cc1ccncc1 | . | 0.0 | . | . | . | 0.2
O=C(Nc1ccc(C(F)(F)F)cc1)c1ccc(NC(=O)C2CCCO2)cc1 (configuration not stated) | -2.1 | . | -9.2 | 17.0* | -1.0 | .

Assay outcomes deposited in PubChem by Broad Institute.
